This passage reports outcome and AC50 results from PubChem BioAssay (EPA / NIEHS).

Each structure is given as a SMILES string. Calls of active or inactive are those of the source. How the source made its calls: active means hit-call score of the fitted dose curve at least 0.9, where 1 is the maximum; inactive means score below 0.9.

Details in all cases: mRNA level, 48 h; actives raise or lower the signal
Read-out in experiment [1]: Cyclin D1 (CCND1), CCND1 (gene 595)
In words: LTEA_HepaRG_CCND1: Life Technologies and Expression Analysis (LTEA) Assay for Cyclin D1 (CCND1) using HepaRG (AID 2283451). The gist of the method: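 HepaRG plated 48 h, medium switched to serum-free induction medium, chemicals added in duplicate (top 100 uM, half-log steps, 0.5% DMSO) for 48 h, cells lysed, RNA measured by TaqMan qRT-PCR.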

Read-out in experiment [2]: catalase (CAT), CAT (gene 847)
In words: LTEA_HepaRG_CAT: Life Technologies and Expression Analysis (LTEA) Assay for catalase (CAT) using HepaRG (AID 2283452). An outline of the steps: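 Differentiated HepaRG cells in serum-free induction medium were dosed 48 h in duplicate, eight half-log concentrations from 100 uM in 0.5% DMSO. Transcript measured by TaqMan qRT-PCR, normalised to ACTB/GAPDH/POLR2A, fitted bidirectionally against DMSO.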

Read-out in experiment [3]: flavin-containing dimethylaniline monooxygenases 3 (FMO3), FMO3 (gene 2328)
Nature of the experiment: LTEA_HepaRG_FMO3: Life Technologies and Expression Analysis (LTEA) Assay for flavin-containing dimethylaniline monooxygenases 3 (FMO3) using HepaRG (AID 2283453). An outline of the steps:
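Differentiated HepaRG cells in serum-free induction medium, exposed 48 h in duplicate to 8 half-log concentrations up to 100 uM in 0.5% DMSO. FMO3 mRNA by qRT-PCR, normalized to ACTB, GAPDH, POLR2A; bidirectional fit vs DMSO.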

Read-out in experiment [4]: Cytochrome P450 (CYP1A1), CYP1A1 (gene 1543)
In words: LTEA_HepaRG_CYP1A1: Life Technologies and Expression Analysis (LTEA) Assay for Cytochrome P450 (CYP1A1) using HepaRG (AID 2283454). The gist of the method: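 HepaRG, 48 h post-plating switched to serum-free induction medium; 8-pt conc-response (top 100 uM, half-log, 0.5% DMSO), duplicates, 48 h. Lysis in RLT, TaqMan qRT-PCR for CYP1A1; gain or loss vs DMSO.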

Read-out in experiment [5]: CFLAR gene, CFLAR (gene 8837)
In words: LTEA_HepaRG_CFLAR: Life Technologies and Expression Analysis (LTEA) Assay for CFLAR gene using HepaRG (AID 2283455). The gist of the method:
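HepaRG cells were plated for 48 h, switched to serum-free induction medium, then exposed in duplicate for 48 h to 8 concentrations (top 100 uM, half-log steps, 0.5% DMSO). CFLAR mRNA was measured by qRT-PCR, normalized to ACTB, GAPDH and POLR2A.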

Read-out in experiment [6]: Forkhead box O1 (FOXO1), FOXO1 (gene 2308)
In words: LTEA_HepaRG_FOXO1: Life Technologies and Expression Analysis (LTEA) Assay for Forkhead box O1 (FOXO1) using HepaRG (AID 2283456). The gist of the method:
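Differentiated human HepaRG cells in serum-free induction medium were exposed in duplicate for 48 h to eight half-log concentrations (top 100 uM, 0.5% DMSO). FOXO1 mRNA was measured by TaqMan qRT-PCR, normalised to ACTB, GAPDH and POLR2A, and fitted bidirectionally against DMSO.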

Read-out in experiment [7]: growth arrest and DNA damage 45 (GADD45A), GADD45A (gene 1647)
Nature of the experiment: LTEA_HepaRG_GADD45A: Life Technologies and Expression Analysis (LTEA) Assay for growth arrest and DNA damage 45 (GADD45A) using HepaRG (AID 2283458). An outline of the steps:
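Differentiated HepaRG cells exposed 48 h in serum-free induction medium to 8 concentrations, top 100 uM in half-log steps, 0.5% DMSO. GADD45A mRNA quantified by qRT-PCR, normalized to ACTB, GAPDH and POLR2A; bidirectional fit versus DMSO.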

Read-out in experiment [8]: Forkhead box O3 (FOXO3), FOXO3 (gene 2309)
In words: LTEA_HepaRG_FOXO3: Life Technologies and Expression Analysis (LTEA) Assay for Forkhead box O3 (FOXO3) using HepaRG (AID 2283459). An outline of the steps:
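Differentiated human HepaRG cells in serum-free induction medium were exposed in duplicate for 48 h to eight half-log concentrations up to 100 uM in 0.5% DMSO. FOXO3 mRNA was quantified by qRT-PCR, normalized to ACTB, GAPDH and POLR2A, with bidirectional fitting versus DMSO.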

Read-out in experiment [9]: ABC Transporter (ABCB1), ABCB1 (gene 5243)
Nature of the experiment: LTEA_HepaRG_ABCB1: Life Technologies and Expression Analysis (LTEA) Assay for ABC Transporter (ABCB1) using HepaRG (AID 2283460). The gist of the method: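 Differentiated human HepaRG cells, plated 48 h then switched to serum-free induction medium, were exposed in duplicate to eight half-log concentrations up to 100 uM in 0.5% DMSO for 48 h. ABCB1 mRNA was measured by TaqMan qRT-PCR, normalized to ACTB/GAPDH/POLR2A.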

Read-out in experiment [10]: ABC Transporter (ABCC3), ABCC3 (gene 8714)
Nature of the experiment: LTEA_HepaRG_ABCC3: Life Technologies and Expression Analysis (LTEA) Assay for ABC Transporter (ABCC3) using HepaRG (AID 2283462). An outline of the steps:
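Human HepaRG, 48 h dosing, 8-pt half-log series from 100 uM, 0.5% DMSO vehicle, duplicates. ABCC3 mRNA by TaqMan qRT-PCR, housekeeping-normalized; bidirectional curve fit vs DMSO.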

Read-out in experiment [11]: ABC Transporter (ABCB11), ABCB11 (gene 8647)
In words: LTEA_HepaRG_ABCB11: Life Technologies and Expression Analysis (LTEA) Assay for ABC Transporter (ABCB11) using HepaRG (AID 2283463). The gist of the method: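 Differentiated human HepaRG cells were exposed for 48 h in serum-free induction medium to eight half-log concentrations up to 100 uM in 0.5% DMSO. ABCB11 mRNA was quantified by qRT-PCR, normalized to ACTB, GAPDH and POLR2A, and fitted bidirectionally versus DMSO.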

Read-out in experiment [12]: ABC Transporter (ABCC2), ABCC2 (gene 1244)
In words: LTEA_HepaRG_ABCC2: Life Technologies and Expression Analysis (LTEA) Assay for ABC Transporter (ABCC2) using HepaRG (AID 2283464). An outline of the steps: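 HepaRG, 48 h post-plating; serum-free induction medium; cpd 8-pt, 100 uM top, half-log, 0.5% DMSO, duplicate, 48 h. Readout: ABCC2 mRNA by qRT-PCR, norm. ACTB/GAPDH/POLR2A. Bidirectional fit vs DMSO baseline.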

Read-out in experiment [13]: Broad substrate specificity ATP-binding cassette transporter ABCG2 (Homo sapiens) (UniProt Q9UNQ0)
Nature of the experiment: LTEA_HepaRG_ABCG2: Life Technologies and Expression Analysis (LTEA) Assay for ABC Transporter (ABCG2) using HepaRG (AID 2283465). The gist of the method:
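Differentiated HepaRG cells in serum-free induction medium were exposed for 48 h, in duplicate, to eight half-log concentrations up to 100 uM in 0.5% DMSO. ABCG2 mRNA was measured by TaqMan qRT-PCR, normalized to ACTB, GAPDH and POLR2A, and fitted bidirectionally versus DMSO.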

Read-out in experiment [14]: ATP-citrate lyase (ACLY), ACLY (gene 47)
In words: LTEA_HepaRG_ACLY: Life Technologies and Expression Analysis (LTEA) Assay for ATP-citrate lyase (ACLY) using HepaRG (AID 2283466). An outline of the steps: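 Differentiated human HepaRG cells in serum-free induction medium exposed 48 h, in duplicate, to eight half-log concentrations from 100 uM top in 0.5% DMSO; ACLY mRNA measured by qRT-PCR, normalized to ACTB, GAPDH, POLR2A, fitted bidirectionally versus DMSO.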

Read-out in experiment [15]: Peroxisomal acyl-coenzyme A oxidase 1 (ACOX1) gene, ACOX1 (gene 51)
In words: LTEA_HepaRG_ACOX1: Life Technologies and Expression Analysis (LTEA) Assay for Peroxisomal acyl-coenzyme A oxidase 1 (ACOX1) gene using HepaRG (AID 2283467). An outline of the steps: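 Differentiated human HepaRG cells were exposed in duplicate for 48 h in serum-free induction medium to eight half-log concentrations up to 100 uM in 0.5% DMSO. ACOX1 mRNA was then quantified by TaqMan qRT-PCR, normalized to ACTB, GAPDH and POLR2A.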

Read-out in experiment [16]: Alkaline Phosphatase, Placental (ALPP) gene, ALPP (gene 250)
Nature of the experiment: LTEA_HepaRG_ALPP: Life Technologies and Expression Analysis (LTEA) Assay for Alkaline Phosphatase, Placental (ALPP) gene using HepaRG (AID 2283468). An outline of the steps:
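HepaRG, 48 h plating then 48 h dosing, serum-free induction medium, 0.5% DMSO. 8 conc, half-log, max 100 uM, duplicates. Endpoint: ALPP transcript by qRT-PCR, housekeeping-normalized; gain or loss fitted vs DMSO.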

Read-out in experiment [17]: Bcl-2 (BAD) gene, BAD (gene 572)
In words: LTEA_HepaRG_BAD: Life Technologies and Expression Analysis (LTEA) Assay for Bcl-2 (BAD) gene using HepaRG (AID 2283469). The gist of the method:
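Differentiated human HepaRG cells in serum-free induction medium were exposed in duplicate for 48 h to eight concentrations (top 100 uM, half-log steps, 0.5% DMSO). BAD mRNA was quantified by qRT-PCR normalised to ACTB, GAPDH and POLR2A, with bidirectional fitting versus DMSO.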

Read-out in experiment [18]: growth arrest and DNA damage 45 (GADD45B), GADD45B (gene 4616)
In words: LTEA_HepaRG_GADD45B: Life Technologies and Expression Analysis (LTEA) Assay for growth arrest and DNA damage 45 (GADD45B) using HepaRG (AID 2283461). An outline of the steps: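 HepaRG, ~100,000 cells/well, 48 h plating; serum-free induction medium; cpd 100 uM top, half-log x8, 0.5% DMSO, duplicate, 48 h; lysis in RLT, RNA isolation, qRT-PCR; norm ACTB/GAPDH/POLR2A; bidirectional fit vs DMSO.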

Chain of Broad substrate specificity ATP-binding cassette transporter ABCG2 (Homo sapiens) (Q9UNQ0 whole entry, looked up): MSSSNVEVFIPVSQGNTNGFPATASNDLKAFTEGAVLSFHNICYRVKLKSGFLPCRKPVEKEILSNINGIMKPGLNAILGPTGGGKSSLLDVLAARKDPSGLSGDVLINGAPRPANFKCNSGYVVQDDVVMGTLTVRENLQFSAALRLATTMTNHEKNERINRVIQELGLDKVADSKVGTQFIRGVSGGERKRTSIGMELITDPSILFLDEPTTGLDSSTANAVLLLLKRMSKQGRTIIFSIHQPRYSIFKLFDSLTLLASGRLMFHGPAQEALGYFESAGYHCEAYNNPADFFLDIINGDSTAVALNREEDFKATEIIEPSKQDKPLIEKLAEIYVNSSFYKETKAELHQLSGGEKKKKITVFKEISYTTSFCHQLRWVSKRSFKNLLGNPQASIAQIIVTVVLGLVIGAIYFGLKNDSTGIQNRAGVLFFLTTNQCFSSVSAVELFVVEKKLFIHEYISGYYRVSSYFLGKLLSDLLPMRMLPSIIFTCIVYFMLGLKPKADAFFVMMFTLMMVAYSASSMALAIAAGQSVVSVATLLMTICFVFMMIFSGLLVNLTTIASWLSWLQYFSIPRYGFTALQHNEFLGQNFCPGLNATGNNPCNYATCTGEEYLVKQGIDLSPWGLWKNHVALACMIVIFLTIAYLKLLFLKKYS

Turning to `C#CC(O)C(CC)CCCC` (configuration not stated), the outcome in [1], in [2], in experiment [3], in experiment [5], in experiment [6] and in [7] was inactive. Also, the call in experiment [8], in [9], in experiment [10], in experiment [11], in experiment [12] and in experiment [13] was inactive. In [14], the result was inactive. In addition, the AC50 in experiment [4] was 73.1 µM (active).

Take `Cc1ccc(C(C)(C)C)c(O)c1`: the outcome in experiment [1], in experiment [2], in experiment [3], in experiment [5], in experiment [6] and in [7] was inactive. The compound was classed as inactive in experiment [8], in experiment [9], in experiment [10], in experiment [11], in experiment [12] and in experiment [13]. The compound was classed as inactive in experiment [14], in experiment [15], in experiment [16] and in experiment [17]. In addition, in experiment [4], the AC50 was 41.7 µM (active).

Take `C/C=C/c1ccc(OC)cc1`: the compound was called inactive in [1], in experiment [3], in experiment [5], in experiment [6], in experiment [7] and in experiment [8]. Moreover, the call in experiment [9], in experiment [18], in [10], in experiment [11], in experiment [12] and in experiment [13] was inactive. Moreover, the compound was called inactive in [14], in experiment [15] and in [16]. Also, the concentration at half-maximal activity (AC50) in [4] was 50 µM (active).

For the compound `CCCCC(CC)COC(=O)CCCCCCCC(=O)OCC(CC)CCCC` (configuration not stated), the compound was called inactive in experiment [1], in experiment [3], in [5], in experiment [6], in [7] and in experiment [8]. The compound was classed as inactive in [9], in [18], in experiment [10], in [11], in experiment [12] and in [13]. Besides, the outcome in [14], in experiment [15], in experiment [16] and in experiment [17] was inactive. The AC50 in [4] is 50 µM (active).

`C=CCCCCCCCCCCCC`: the result in experiment [1], in experiment [3], in experiment [4], in [5], in experiment [6] and in experiment [7] was inactive. Further, the compound was classed as inactive in experiment [8], in [9], in experiment [18], in experiment [10], in [11] and in [12]. Moreover, the call in experiment [13], in [14], in [15], in [16] and in [17] was inactive.

`Cc1ccc(-c2cc(C(F)(F)F)nn2-c2ccc(S(N)(=O)=O)cc2)cc1`: the compound was classed as inactive in experiment [1], in experiment [7], in experiment [10], in experiment [11] and in experiment [13]. Besides, the AC50 in [2] is 83.6 µM (active); in experiment [3] it was 76.8 µM (active); in experiment [4], 12.5 µM (active); in [5] it was 78.3 µM (active); in experiment [6], 77.2 µM (active); in experiment [8] it was 93.6 µM (active). In addition, the AC50 is 82.2 µM (active) in experiment [9], 85 µM (active) in [12], 89.6 µM (active) in experiment [14] and 92.9 µM (active) in experiment [15].

Take `NC=O`: the result in [1], in experiment [3], in [4], in experiment [5], in experiment [6] and in experiment [7] was inactive. For the same compound, the result in experiment [8], in experiment [9], in [10], in experiment [11], in [12] and in experiment [13] was inactive. In addition, the result in [14], in [15], in experiment [16] and in [17] was inactive.

By AC50 is commonly meant the concentration giving half of the maximal activity seen.
